# V-ATPase pH = regulators of yeast V-ATPase proton pumping, primary screen, pHLuorin cytosolic pH fluorescence; S. cerevisiae; response, % at 10 µM; 0.37% of 350,000 active; AID 504577, 2011; in the data active means response mostly above about 7.3%, no sharp cut-off; inactive means mostly below about 5.4%; further: actives read high
# tim23-1 inh = growth inhibitors of tim23-1 mutant yeast, primary screen, luminescence, uHTS. S. cerevisiae tim23-1 growth, BacTiter-Glo luminescence, 24 h. 1.3% of 330,000 active. inhibition, % at 20 µM;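 active means growth inhibition of the mutant yeast at or above 50%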;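 further: temperature-sensitive mutant grown at 25 °C; plate controls were DMSO-treated mutant yeast for no effect and medium wells lacking yeast for full effect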
# PfHsp90 set2 = growth inhibition of PfHsp90-expressing yeast, primary screen, antimalarial PfHsp90 inhibitor project, S. cerevisiae, BacTiter-Glo luminescence, single point, set 2; BacTiter-Glo ATP, 48 h; yeast lacking PDR1 and PDR3 efflux regulators; inhibition, % at 9.4 µM; 0.32% of 310,000 active; AID 504621, 2011;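 active means every replicate shows inhibition above about 80%, whatever the replicate mean, limit read from the data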;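 further: 0% = DMSO neutral controls and 100% = 20 µM radicicol positive controls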
# TIM10 inh = growth inhibitors of isogenic TIM10 control yeast, primary screen, counter-screen for tim10-1 yeast inhibitor project, luminescence, uHTS | S. cerevisiae TIM10 strain growth, BacTiter-Glo luminescence, 24 h | inhibition, % at 10 µM | 1.4% of 330,000 active | AID 463195, 2010;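 active means inhibition of 40% or more at the single tested concentration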;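 further: wild-type TIM10 isogenic control strain grown at permissive 25 °C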
# tim10-1 inh = growth inhibitors of tim10-1 mutant yeast, primary screen, luminescence, uHTS; inhibition, % at 20 µM; S. cerevisiae tim10-1 ts strain growth, BacTiter-Glo, 24 h; 2.2% of 330,000 active;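 active means inhibition of at least 40%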;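 further: mutant grown at 25 °C; 0% = DMSO wells with yeast and 100% = wells holding no yeast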
# SKKanGAS inh = S. pyogenes SKKanGAS growth inhibitors in kanamycin, primary screen, streptokinase expression inhibitor project, SKKanGAS strain, BacTiter-Glo luminescence. 6 h. inhibition, % at 7.5 µM. 1.3% of 300,000 active. AID 1662, 2009;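 active means mean replicate score, as percent of positive control median, at least 50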;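 further: strain carries kanamycin resistance gene driven by streptokinase promoter and grows in 40 µg/ml kanamycin; loss of luminescence reflects streptokinase promoter inhibition or plain growth inhibition; 0% = median of DMSO wells and 100% = positive control at its reference dose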
# Active calls of the source: *; i = inactive; . = no result shown; + = active, no number. Hits are enriched below; roughly 4.6% of the tested compounds scored in any of these assays.
SMILES,V-ATPase pH,tim23-1 inh,PfHsp90 set2,TIM10 inh,tim10-1 inh,SKKanGAS inh
Nc1[nH]n2c(=O)cc(-c3ccccc3)nc2c1N=Nc1ccccc1,0,20,.,16,34,104*
CCCCCCCCOC(=O)/C=C/c1c(C)[nH]c(=O)[nH]c1=O,0,0,-53,2,-12,64*
O=C(OCc1csc(-c2ccccc2)n1)c1ccccc1O,-1,7,-10,5,-11,50*
CC(C)C[C@H](NC(=O)c1[nH]cnc1C(=O)Nc1ccc(Cl)cc1)C(=O)OC(C)(C)C,3,25,-9,11,20,60*
COc1ccc(CNS(=O)(=O)c2cc3c4c(c2)C(C)C(=O)N4CCC3)cc1 (stereo not drawn),3,13,4,6,25,-2
Cc1nn(-c2ccccc2)c(Cl)c1/C=C1\SC(=S)NC1=O,7,26,-8,7,20,34
COc1ccc2nc(C3CCCCC3)nc(C3CCCCC3)c2c1,0,14,15,-15,-15,90*
c1ccc(CCNc2nc(-c3ccccn3)nc3ccccc23)cc1,1,6,30,20,28,113*
CC(C)C(NC(=O)C(c1ccccc1)c1ccccc1)c1nc2ccccc2[nH]1 (stereo not drawn),0,6,14,-8,15,79*
COc1cccc(/C=N/Nc2nc3ccccc3[nH]2)c1O,-4,19,2,-3,-6,79*
CC(CCc1ccccc1)NC(=O)COC(=O)C12CC3CC(CC(Br)(C3)C1)C2 (stereo not drawn),5,42,-40,31,25,4
CC12CCC(C(=O)Nc3cccc(Cl)c3Cl)([C@H](Br)C1=O)C2(C)C (stereo partly drawn),0,17,-21,15,17,54*
COc1ccc(Cc2[nH]n3c(=O)cc(C(C)C)nc3c2-c2ccccc2)cc1,3,-8,-8,4,-9,91*
O=C1C=CC(=O)N1c1ccc2ccccc2c1,-5,.,116*,.,.,.
COc1ccccc1/C=C(/C(=O)OCC(=O)Nc1cc(C)ccc1C)c1ccccc1,-5,2,-2,11,31,55*
CCCn1c(CN2CCN(C(=O)OCC)CC2)nc2cc(NC(=O)CC)ccc21,-1,12,5,3,16,10
Cc1ccsc1/C=C/c1ccc2cccc(O)c2n1,-1,30,-14,11,24,101*
O=C(Nc1nc(-c2ccccn2)cs1)c1ccc(S(=O)(=O)N2CCCCC2)cc1,.,40,.,17,7,84*
NS(=O)(=O)c1ccc(NC(=O)CCC(=O)c2ccc(Cl)s2)cc1,3,-10,16,-4,-5,-1
COc1cccc(C2(C)NC(=O)N(CC(=O)Nc3ccc(N4CCOCC4)cc3)C2=O)c1 (stereo not drawn),8,-1,-16,-13,-12,.
O=C(CSc1nnc2c(n1)[nH]c1ccc(F)cc12)NCc1ccc(F)cc1,1,-20,17,-8,-12,-4
Cc1ccc(C(=O)n2c3ccccc3c3ccccc32)cc1,2,21,.,4,0,67*
CCOC(=O)C1=NN(C(=O)c2ccc(OC)cc2)C(O)(c2ccc(Cl)cc2)C1 (stereo not drawn),-2,39,6,20,28,53*
Cc1sc2ncnc(SCC(=O)N3c4ccccc4Sc4ccc(Cl)cc43)c2c1C,3,19,-7,6,22,4
Cc1cc(C)nc(NC(=S)NC(=O)c2ccccc2F)n1,5,18,.,12,9,-3
SMILES,V-ATPase pH,tim23-1 inh,PfHsp90 set2,TIM10 inh,tim10-1 inh,SKKanGAS inh
Oc1ccc(CN2CCCCC2)c2cccnc12,-2,-7,-15,14,2,-7
Cc1ccc(/C=C/C2=NN(Cc3ccc(Cl)c(Cl)c3)C(=O)CC2)cc1,-2,-1,.,-17,13,54*
NC(=O)c1cc(C(=O)Cc2ccccc2)c[nH]1,-2,3,-6,-9,1,92*
Cc1ccc(C(=O)NNC(=O)CSc2nnc(C(C)C)n2C)cc1,2,11,-5,-8,1,-1
O=c1c2ccccc2sn1-c1cc(S(=O)(=O)N2CCOCC2)ccc1N1CCCC1,4,10,-15,8,25,85*
O=C(COC(=O)c1ccc(O)cc1O)Nc1ccc(Cl)cn1,3,-23,30,-44,-38,21
CC(C)N(C)Cc1nnnn1CC(=O)N(C)Cc1ccc(F)cc1,0,17,21,-1,14,7
O=C1NC(=O)/C(=C\c2ccc(OCc3ccccc3)cc2)S1,3,9,8,7,10,55*
Cc1ccc(Nc2nc3ccccc3[nH]2)nc1,-3,-78,.,4,14,66*
Cc1ccc(C)c(-c2cc(C(=O)Nc3sc(C)c(C)c3C(N)=O)c3ccccc3n2)c1,-1,40,-7,39,31,70*
COc1ccc(CS(=O)(=O)CC(C)(O)c2ccccc2Cl)cc1 (stereo not drawn),2,10,13,17,-6,-4
CCOC(=O)c1sc(=S)n(CC)c1N,0,7,20,2,-11,-4
O=C(Nc1nc(-c2ccccn2)cs1)c1cc2ccccc2o1,0,20,105*,21,13,104*
Cc1cc(C)nc(SCc2cc(=O)c(OC(=O)c3ccc(Br)o3)co2)n1,3,38,22,40,6,-2
O=C(CSc1ccccc1)Nc1ccc2c(c1)OCCO2,-1,24,-21,-9,-10,0
CCN(CCCn1c(SCC#N)nc2ccccc2c1=O)c1ccccc1,3,3,8,12,20,61*
COc1ccccc1-c1c(-c2ccc(OCC(=O)NN)cc2O)n[nH]c1C(F)(F)F,-1,5,25,0,12,-2
COc1ccc(Cl)cc1C(=O)NNC(=S)NC(=O)c1cc(-c2ccccc2)nc2ccccc12,-2,11,-9,16,9,80*
CN(CC(=O)NC1(C)CCS(=O)(=O)C1)S(=O)(=O)c1ccc(Cl)cc1 (stereo not drawn),1,5,.,4,-13,20
Cc1oc(-c2cc3c(cc2Cl)OCO3)nc1CN1CCCC(C(=O)N2CCOCC2)C1 (stereo not drawn),16*,10,-20,-5,-10,-1
COc1cc(/C=C(\C#N)C(=O)N2CCOCC2)cc(Br)c1O,4,12,9,5,-8,0
